# Experimental data reported in PubChem BioAssay AID1159580 (chemical genetic matrix, 2015).
# The whole screen tested about 5,500 compounds, of which about 2,000 (36%) were called active. Another 18% or so got no clear call; they are omitted. Some of the results follow. A number with no mark means an inactive call. Cut-off read from the data, not from the text of the source: active = normalized growth mostly below about 0.91 (no sharp cut-off); inconclusive = no clear call, values can overlap the other calls; inactive = mostly above about 0.92.
# Assay: chemical genetic growth profiling, strain panel (AID 1159580);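 note: tested at 20 µM; growth read once vehicle control cultures reached saturation at 30 °C; 1 = growth at the plate median or of vehicle wells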
# Conditions: S. cerevisiae deletion strains, growth OD
compound,measurement,setting,value
N#Cc1c(Br)cnn1Cc1cc(C(F)(F)F)cc(C(F)(F)F)c1,normalized growth,"locus YAR019C, strain CDC15, stronger effect = lower value",0.997
same,normalized growth,"locus YBL105C, strain PKC1, stronger effect = lower value",1
same,normalized growth,"locus YBR135W, strain CKS1, stronger effect = lower value",1.01
same,normalized growth,"locus YBR136W, strain MEC1, stronger effect = lower value",0.995
same,normalized growth,"locus YBR160W, strain CDC28, stronger effect = lower value",0.999
same,normalized growth,"locus YDL017W, strain CDC7, stronger effect = lower value",0.995
same,normalized growth,"locus YDL028C, strain MPS1, stronger effect = lower value",1
same,normalized growth,"locus YDL101C, strain DUN1, stronger effect = lower value",0.988
same,normalized growth,"locus YDL108W, strain KIN28, stronger effect = lower value",0.997
same,normalized growth,"locus YDL132W, strain cdc53, stronger effect = lower value",0.999
same,normalized growth,"locus YDL214C, strain PRR2, stronger effect = lower value",0.863
same,normalized growth,"locus YDR052C, strain DBF4, stronger effect = lower value",0.993
same,normalized growth,"locus YDR054C, strain cdc34, stronger effect = lower value",0.989
same,normalized growth,"locus YDR226W, strain ADK1, stronger effect = lower value",1
same,normalized growth,"locus YDR477W, strain SNF1, stronger effect = lower value",0.939
same,normalized growth,"locus YER123W, strain YCK3, stronger effect = lower value",0.842
same,normalized growth,"locus YER133W, strain GLC7, stronger effect = lower value",0.919
same,normalized growth,"locus YFL009W, strain cdc4, stronger effect = lower value",0.993
same,normalized growth,"locus YFL029C, strain CAK1, stronger effect = lower value",0.998
same,normalized growth,"locus YFR003C, strain YPI1, stronger effect = lower value",1
same,normalized growth,"locus YFR019W, strain FAB1, stronger effect = lower value",0.936
same,normalized growth,"locus YFR028C, strain CDC14, stronger effect = lower value",1
same,normalized growth,"locus YGR040W, strain KSS1, stronger effect = lower value",0.925
same,normalized growth,"locus YGR052W, strain FMP48, stronger effect = lower value",0.946
same,normalized growth,"locus YGR092W, strain DBF2, stronger effect = lower value",0.919
same,normalized growth,"locus YHR030C, strain SLT2, stronger effect = lower value",0.933
same,normalized growth,"locus YHR079C, strain IRE1, stronger effect = lower value",0.93
same,normalized growth,"locus YHR082C, strain KSP1, stronger effect = lower value",0.907
same,normalized growth,"locus YHR205W, strain SCH9, stronger effect = lower value",0.817
same,normalized growth,"locus YIL147C, strain SLN1, stronger effect = lower value",0.99
same,normalized growth,"locus YJL095W, strain BCK1, stronger effect = lower value",0.941
same,normalized growth,"locus YJL128C, strain PBS2, stronger effect = lower value",0.887
same,normalized growth,"locus YJL157C, strain FAR1, stronger effect = lower value",0.909
same,normalized growth,"locus YJR016C, strain ILV3, stronger effect = lower value",0.989
same,normalized growth,"locus YJR066W, strain TOR1 (second series), stronger effect = lower value",0.919
same,normalized growth,"locus YJR066W, strain TOR1, stronger effect = lower value",0.952
same,normalized growth,"locus YKL048C, strain ELM1, stronger effect = lower value",0.957
same,normalized growth,"locus YKL067W, strain YNK1, stronger effect = lower value",0.895
same,normalized growth,"locus YKL101W, strain HSL1, stronger effect = lower value",0.878
same,normalized growth,"locus YKL193C, strain SDS22, stronger effect = lower value",0.996
same,normalized growth,"locus YKL203C, strain TOR2, stronger effect = lower value",1
same,normalized growth,"locus YLR113W, strain HOG1, stronger effect = lower value",0.761 (active)
same,normalized growth,"locus YLR133W, strain CKI1, stronger effect = lower value",0.926
same,normalized growth,"locus YLR403W, strain SFP1, stronger effect = lower value",0.933
same,normalized growth,"locus YML070W, strain DAK1, stronger effect = lower value",0.884
same,normalized growth,"locus YMR001C, strain CDC5, stronger effect = lower value",0.997
same,normalized growth,"locus YMR205C, strain PFK2 (second series), stronger effect = lower value",0.907
same,normalized growth,"locus YMR277W, strain FCP1, stronger effect = lower value",1
same,normalized growth,"locus YNL006W, strain LST8, stronger effect = lower value",0.997
same,normalized growth,"locus YNL020C, strain ARK1, stronger effect = lower value",0.888
same,normalized growth,"locus YNL161W, strain CBK1, stronger effect = lower value",0.994
same,normalized growth,"locus YNL183C, strain NPR1, stronger effect = lower value",0.931
same,normalized growth,"locus YNL207W, strain RIO2, stronger effect = lower value",0.99
same,normalized growth,"locus YNL222W, strain SSU72, stronger effect = lower value",0.996
same,normalized growth,"locus YNL307C, strain MCK1 (second series), stronger effect = lower value",0.903
same,normalized growth,"locus YOL078W, strain AVO1, stronger effect = lower value",0.999
same,normalized growth,"locus YOL136C, strain PFK27, stronger effect = lower value",0.859
same,normalized growth,"locus YOR061W, strain CKA2, stronger effect = lower value",0.867
same,normalized growth,"locus YOR119C, strain RIO1, stronger effect = lower value",0.974
same,normalized growth,"locus YOR231W, strain MKK1, stronger effect = lower value",0.903
same,normalized growth,"locus YOR329C, strain SCD5, stronger effect = lower value",0.991
same,normalized growth,"locus YPL031C, strain PHO85, stronger effect = lower value",0.922
same,normalized growth,"locus YPL153C, strain RAD53, stronger effect = lower value",0.928
same,normalized growth,"locus YPL204W, strain HRR25, stronger effect = lower value",0.943
same,normalized growth,"locus YPL209C, strain IPL1, stronger effect = lower value",1
same,normalized growth,"locus YPL256C, strain CLN2, stronger effect = lower value",0.876
same,normalized growth,"locus YPR025C, strain CCL1, stronger effect = lower value",0.999
same,normalized growth,"locus YPR106W, strain ISR1, stronger effect = lower value",0.983
same,normalized growth,"locus YPR111W, strain DBF20, stronger effect = lower value",0.959
same,normalized growth,"strain NNK1, stronger effect = lower value",0.956
same,normalized growth,"strain TSCII, stronger effect = lower value",0.998
